Screen size: about 330,000 compounds; about 4,100 (1.2%) were called active. Not shown: some 2% with an inconclusive outcome. Rule for the calls: active = max response of -50% or lower; inconclusive = between -30% and -50%; inactive = -30% or higher. The list comes from a sample in which actives are over-represented; it also holds similar structures and randomly drawn compounds.
% is set by controls: 0 for no effect and ±100 for the full control effect.

Chain of Phosphatidylinositol 5-phosphate 4-kinase type-2 alpha (Homo sapiens) (P48426 whole entry, looked up): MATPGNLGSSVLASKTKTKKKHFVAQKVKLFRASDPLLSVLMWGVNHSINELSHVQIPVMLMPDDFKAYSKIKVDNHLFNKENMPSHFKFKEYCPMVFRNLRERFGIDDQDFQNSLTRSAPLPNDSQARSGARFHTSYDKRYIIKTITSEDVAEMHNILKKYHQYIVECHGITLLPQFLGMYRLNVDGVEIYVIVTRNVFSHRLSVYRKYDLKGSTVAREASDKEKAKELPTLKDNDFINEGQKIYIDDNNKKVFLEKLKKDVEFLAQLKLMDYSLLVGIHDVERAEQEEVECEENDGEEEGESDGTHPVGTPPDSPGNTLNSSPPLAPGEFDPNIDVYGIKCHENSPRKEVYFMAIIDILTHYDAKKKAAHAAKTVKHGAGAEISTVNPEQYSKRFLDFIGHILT

In the experiment the target is Phosphatidylinositol 5-phosphate 4-kinase type-2 alpha (Homo sapiens) (UniProt P48426). Nature of the experiment: qHTS for Inhibitors of phosphatidylinositol 5-phosphate 4-kinase (PI5P4K). Note: value at the top dose of about 77 µM. Conditions: PI5P4Kalpha enzyme, ADP-Glo luminescence, 60 min; active compounds read low. The gist of the method:
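ADP-Glo luminescence end-point after a 60 min room-temperature kinase reaction. PI5P4Kalpha and substrate in HEPES pH 7.4 buffer with EGTA, 0.1% CHAPS and 5% DMSO; ATP at 5 microM final.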
Consider `Cc1nn(CC(=O)Nc2ccc3c(c2)OCO3)c(C)c1[N+](=O)[O-]`, for which the max response was 1.6% (inactive).

In the case of `CCOC1=C2[C@@H](CN(S(=O)(=O)c3ccc(C)cc3)[C@H]2c2ccccc2F)[C@H]2C(=O)N(Cc3ccccc3)C(=O)[C@H]2C1`, the max response is -0.38% (inactive).

For the compound `C[C@H]1NS(=O)(=O)c2cc(Cl)ccc2O[C@@H]1c1ccccc1`, the max response was 4.12% (inactive).

Take `O=c1oc(/C=C/c2ccccc2)nc2ccccc12`: the max response is 8.43% (inactive).

As to `COc1ccc(-c2ccc(C(=O)NCCN3CCOCC3)c3occc23)c(C)c1`, the max response is 2.58% (inactive).

As for `Cn1c(Nc2ccc(F)cc2)nc2cc(-c3ccsc3)sc2c1=O`, the max response is -0.288% (inactive).

As to `O=C(c1ccccc1)N1CCN(c2cc(-c3ccccc3)nc3cc(-c4cccc(Cl)c4)nn23)CC1`, the max response is 6.72% (inactive).

On to `O=S1(=O)CC(N2CCN(CCO)CC2)CN1Cc1cn(Cc2ccc(Cl)cc2)nn1` (centres undefined), for which the max response is -1.75% (inactive).

Turning to `COc1ccc(C(C)(NC(C)=O)c2nc(-c3ccc(S(C)(=O)=O)cc3)cs2)cc1` (centres undefined), the max response was -2.22% (inactive).

Turning to `N#CC1=C(N)Oc2[nH]c(=S)[nH]c(=O)c2C12C(=O)Nc1ccccc12` (centres undefined), the max response is -89.2% (active).

As for `CN(C(=O)c1ccccn1)c1nnc(-c2ccccn2)s1`, the max response is 3.64% (inactive).

Consider `COC(=O)c1sc(NC(=O)COC(=O)C2CCC2)c(C(=O)OC)c1C`, for which the max response was 16.3% (inactive).

As for `COC(=O)c1c(C)[nH]c(C)c1-c1ccc([N+](=O)[O-])cc1`, the max response was 8.82% (inactive).

Take `COc1cc2cc(C(=O)N/N=C/c3cccc(OC)c3OC)[nH]c2cc1OC`: the max response is 0.853% (inactive).

For the compound `O=C(CNC(=O)c1ccc(Br)o1)Nc1ccccc1`, the max response was -2.2% (inactive).

Consider `CCOc1cc(/C=N/NC(=O)c2cc(-c3ccccc3)nc3ccccc23)ccc1O`, for which the max response is 1.21% (inactive).

`CC(C)Cn1c(SCC(=O)Nc2ccc(Cl)cc2F)nc(O)cc1=O`: the max response is 3.57% (inactive).

`CC1CCN(c2ccc3c(c2)S(=O)(=O)c2cc(C(=O)O)ccc2C3=O)CC1`: the max response was -56.6% (active).

With `Cc1ccccc1-c1nc(NC(C)C)nc2cc(-c3ccccc3)sc12`, the max response is 8.32% (inactive).

As to `COc1cc(=O)[nH]c(=O)n1C(=O)Cc1ccccc1`, the max response is -54.9% (active).

As to `Cc1cn([C@H]2C[C@H](O)[C@@H](/C=C/C(=O)NCCCc3ccccc3)O2)c(=O)[nH]c1=O`, the max response was -0.963% (inactive).

`Cc1ccccc1-c1csc(C(O)c2cccc(Cl)c2)n1` (centres undefined): the max response was 23.5% (inactive).

`CC1(C(=O)Nc2cccc(Oc3ccccc3)c2)CCN1Cc1ccccc1Cl` (centres undefined): the max response is 19% (inactive).

`CCNC(=O)C1(C)CCCN(Cc2noc(-c3ccccc3OC)n2)C1` (centres undefined): the max response is -0.357% (inactive).

On to `O=C(NC1CCCCC1)C(c1cc2ccccc2o1)n1c(=O)c(-c2ccco2)nc2ccccc21` (centres undefined), for which the max response is -75.5% (active).

In the case of `CCn1c(SC)nc(O)c(C(c2ccc(OC)c(O)c2)c2c(O)nc(SC)n(CC)c2=O)c1=O`, the max response is -12.5% (inactive).

As to `Cc1cc(C)n2c(Nc3c(C)cccc3C)c(CCc3ccccc3)nc2n1`, the max response was 0.703% (inactive).

As to `CC(C)C[C@H]1CNC(=S)N1C[C@H]1CCCN1C[C@H](Cc1ccc(O)cc1)N1C[C@H](Cc2ccc(O)cc2)N(CC2CCCCC2)C1=S`, the max response was -6.15% (inactive).

As for `OC[C@@H]1CN(Cc2ccncc2)C[C@H](n2cnc3c(N4CCN(c5ccccc5)CC4)ncnc32)O1`, the max response is 3.53% (inactive).

Take `COCCN1C(=O)N[C@@H](c2ccccc2)C(C(=O)OC)=C1C`: the max response was 3.31% (inactive).

For the compound `Cc1noc(C)c1-c1ccc(C(=O)NCc2ccncc2)c2occc12`, the max response was 1.04% (inactive).

In the case of `CC(C)NC(=O)Nc1ccc2c(c1)C(=O)N([C@H](C)CO)C[C@H](C)[C@@H](CN(C)Cc1ccc(C(F)(F)F)cc1)OCCCC[C@@H](C)O2`, the max response is 10.4% (inactive).

On to `NC1=CC(=O)C(=O)c2cccnc21`, for which the max response was -50.3% (active).

As to `COc1ccc(-c2cc(=O)c3c(O)cc(O[C@@H]4O[C@H](CO[C@@H]5O[C@@H](C)[C@H](O)[C@@H](O)[C@H]5O)[C@@H](O)[C@H](O)[C@H]4O)cc3o2)cc1O`, the max response is 0.0751% (inactive).

Regarding `CCCOc1ccc(C2C(C(=O)c3ccc(C)o3)=C(O)C(=O)N2CCCn2ccnc2)cc1` (centres undefined), the max response was -23% (inactive).

In the case of `O=C(CSc1nnc(SCc2ccc(Cl)cc2)s1)N/N=C/c1ccccc1Cl`, the max response is -9.79% (inactive).

Regarding `Cc1cccc(C)c1Cn1c(C)c(C(=O)NCc2cccc(Cl)c2)sc1=O`, the max response is 9.15% (inactive).

On to `NS(=O)(=O)c1ccc(N=Nc2c(O)[nH]c3ccc(Br)cc23)cc1`, for which the max response is -0.139% (inactive).

With `Cc1cc2nc(-c3ccc(F)cc3)c(Cc3ccsc3)n2c(C)c1Br`, the max response was 7.62% (inactive).

On to `COc1ccccc1-c1cc(NC(C)=O)c2ncc(-c3ccc(F)cc3)n2c1`, for which the max response was -5.85% (inactive).

For the compound `CCCCC[C@H](C)N1C[C@@H](COCc2ccccc2)Oc2cc(N3CCC[C@@H]3CO)ccc2S1(=O)=O`, the max response was 11.7% (inactive).

As to `C[N+](C)(C)CCOP(=O)([O-])OC[C@H](O)CO`, the max response was -87.3% (active).

With `COc1cc(/C=C2/C(=O)NN(c3cccc(Cl)c3)C2=O)cc(Br)c1O`, the max response was -54.1% (active).

Regarding `Cc1cccc(C(=O)OCC(=O)Nc2sc3c(c2C#N)CCC3)c1`, the max response is -29.9% (inactive).

With `COc1c(C)cc(C(O)c2ncc(-c3cccc(C(F)(F)F)c3)[nH]2)cc1C` (centres undefined), the max response was -7.49% (inactive).

Consider `CCc1nc2ccc(C(=O)NC3CCN(Cc4ccccc4)CC3)cn2c1N(CC)CCOC`, for which the max response is -1.84% (inactive).

As for `Cc1nc(C(F)(F)F)ccc1C(=O)N1CCC1(C)C(=O)NS(=O)(=O)c1ccc(F)cc1F` (centres undefined), the max response is -1.9% (inactive).

Consider `O=C(CCc1ccc(O)cc1)NN=Cc1cc(Br)ccc1O`, for which the max response is -16.2% (inactive).

As to `Cc1ccc(Nc2nnc(SCC(=O)c3cc4ccccc4o3)s2)cc1C`, the max response was -55.9% (active).

As for `CCOC(=O)C1Nc2ccc(C(F)(F)F)cc2C2C=CCC12` (centres undefined), the max response was -55.4% (active).

Regarding `COc1ccc(-c2coc3c(C(=O)NC(C)C)cccc23)c(C)c1`, the max response was -1.18% (inactive).

As for `CCOC(=O)[C@]12CCCC=C1N(CCC1=CCCCC1)C(=O)[C@H](CC(=O)N1CCCCC1)C2`, the max response was -3.48% (inactive).

For the compound `CCc1cccc(CC)c1N1C(=O)CC(Sc2ccccc2N)C1=O` (centres undefined), the max response is 0.428% (inactive).

Turning to `O=C(/C=C/c1ccc(F)cc1)NCCNC(=O)/C=C/c1ccc(F)cc1`, the max response is 3.31% (inactive).

Source of the values: PubChem BioAssay AID652105 (National Center for Advancing Translational Sciences (NCATS), 2013).
